Experimental data taken from PubChem BioAssay.
Calls of active or inactive are those of the source.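 How the source made its calls, unless noted: active means compound that reduces growth-factor-driven endothelial tube area in a mixed cell culture, no cutoff stated; inactive means the rest.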

Key:
[1] = stimulators of nuclear beta-catenin in C2C12, primary screen, imaging, WNT3A-conditioned medium, mouse C2C12, NPC library (AID 1117326; in the data active means nuclear beta-catenin stimulation mostly above about 4.2%, no sharp cut-off; inactive means mostly below about 10%); details: stronger effect = higher value
[2] = stimulators of insulin release from INS-1E, primary screen, cell-based, 5 mM glucose, NPC library (AID 1117329;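 active means compound raises insulin release from rat beta cells at 5 mM glucose, no numeric limit stated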); details: rat INS-1E insulin secretion, at 10 µM, stronger effect = higher value
[3] = growth inhibition of GSK3B-pretreated HCT116 cells – cell-based, CellTiter-Glo, 0.2 to 20 µM (AID 1117336;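 active means compounds lowering colon cancer cell viability after pretreatment blocking the GSK3B kinase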); details: HCT116 viability after GSK3B inhibitor, at 20 µM, stronger effect = higher value
[4] = inhibition of endothelial tube formation, primary screen, imaging, VEGF stimulated, CD31 staining, tube area, NPC library (AID 1117340); details: VEGF-stimulated ADSC/ECFC co-culture, at 10 µM, stronger effect = higher value
[5] = glucagon-like peptide 1 release enhancers, primary assay, NCI-H716 cell line, NPC library (AID 1117341;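 active means compound raises GLP1 secretion from the human gut endocrine cells, with no numeric limit stated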); details: NCI-H716 cells, at 10 µM, stronger effect = higher value
[6] = HCT116 colon cancer cell growth inhibition, primary screen, CellTiter-Glo luminescence, NPC library (AID 1117342;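 active means compounds that lower survival of HCT116 colon cancer cells in the luminescence readout, no numeric limit stated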); details: at 20 µM (top of the series)
[7] = CellTiter-Glo luminescent readout of SW480 viability loss, NPC library primary (AID 1117343;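 active means compounds that lower viability of the colon cancer cells in the luminescence readout, with no numeric limit stated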); details: CellTiter-Glo luminescence; at 20 µM (top of the series)
[8] = decreased DLD-1 cellular survival, CellTiter-Glo luminescent readout, NPC compound collection, primary HTS (AID 1117346;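 active means compounds that lower survival of DLD-1 colon cancer cells in the luminescence readout, no cutoff given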); details: DLD-1 viability, CellTiter-Glo luminescence; at 20 µM (top of the series)
[9] = kinase inhibitors against Plasmodium liver-stage infection, cell-based, known kinase inhibitor set, luminescence, hepatoma host viability (AID 624392; call rule not given here;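 further: infected cells incubated roughly two days before readout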); details: Plasmodium liver stage in hepatoma cells, luciferase luminescence, concentration not given here; liver cell % of control: measured here: host liver cell viability; parasite % of control: stronger effect = lower value
[10] = modulators of glucocorticoid suppression of NF-kB, cell-based, luciferase, IL-1B stimulus, dexamethasone (AID 624486; call rule not given here;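 on percent of negative control (+Dex): 100% = mean signal of vehicle control wells on the plate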); details: NF-kB luciferase reporter, IL-1B + dexamethasone, luminescence; percent of negative control (+Dex): actives lie on both sides, concentration not given here; z-score: measured here: IL-1B alone, no Dex
[11] = kinase inhibitors altering Pseudomonas killing of worms, whole organism (AID 651566; call rule not given here;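 further: tested at 14 µM; sign flipped so higher z means a lower ratio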); details: C. elegans killed by P. aeruginosa, survival ratio
[12] = activators of macrophage pro-inflammatory response, cell-based, murine, luminescence (AID 652131; call rule not given here); details: murine macrophage pro-inflammatory reporter, stronger effect = higher value
[13] = target: Cellular tumor antigen p53 (Homo sapiens) (UniProt P04637); experiment: kinase inhibitors altering GFP-p53 stability in HPV16-positive cells, imaging, known kinase inhibitor set, EGFP/DsRed ratio (AID 1053116; call rule not given here;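 further: cells exposed to compounds for 24 h at 37 °C before reading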); details: stronger effect = higher value; EGFP object count: measured here: GFP-p53 positive objects count
Sequence of Cellular tumor antigen p53 (Homo sapiens) (P04637 whole entry, looked up): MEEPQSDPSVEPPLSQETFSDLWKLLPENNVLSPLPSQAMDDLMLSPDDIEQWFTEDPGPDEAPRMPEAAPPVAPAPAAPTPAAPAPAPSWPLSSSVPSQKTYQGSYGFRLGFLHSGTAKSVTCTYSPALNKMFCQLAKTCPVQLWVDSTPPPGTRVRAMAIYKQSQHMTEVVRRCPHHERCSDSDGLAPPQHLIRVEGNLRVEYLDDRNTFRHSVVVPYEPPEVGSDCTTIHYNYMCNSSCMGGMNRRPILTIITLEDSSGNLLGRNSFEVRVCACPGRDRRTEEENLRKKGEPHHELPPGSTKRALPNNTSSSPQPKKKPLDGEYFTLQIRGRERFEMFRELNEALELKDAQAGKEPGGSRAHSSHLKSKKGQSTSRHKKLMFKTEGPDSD

[14] = IRF3 reporter activation in THP-1 macrophages, cell-based, PMA-stimulated THP-1, luminescence (AID 1053176; call rule not given here); details: PMA-differentiated THP-1, IRF3 reporter luminescence; stronger effect = higher value
[15] = survival rescue of mitochondrial mutant cells in low glucose, primary screen, MELAS cybrids, Rieske KO mouse fibroblasts, CellTiter-Glo (AID 1508586;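 active means mean z-score across replicates of 1.96 or higher in either the MELAS or the Rieske mutant cell line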;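 further: z relative to plate mean and SD of compound and empty wells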)

COP(=S)(OC)Oc1ccc(S(N)(=O)=O)cc1
1.1%: nuclear beta-catenin stimulation ([1]; stimulation, at 2 µM)
inactive: nuclear beta-catenin stimulation ([1]; at 10 µM) 0.4% | insulin secretion stimulation [2] -1.7% | viability decrease [3] -4.35% | tube area decrease [4] -30.3% | GLP1 secretion stimulation [5] 1.6% | inhibition of viability [6] -18.1% | viability decrease (inhibition) [7] 4.3% | viability decrease (inhibition) [8] -0.7%

C1CN(P2(N3CC3)=NP(N3CC3)(N3CC3)=NP(N3CC3)(N3CC3)=N2)CCO1 (stereo unspecified)
inactive: nuclear beta-catenin stimulation ([1]; at 10 µM) -0.2% | insulin secretion stimulation [2] 2.5% | viability decrease [3] 8.1% | GLP1 secretion stimulation [5] -5.1% | inhibition of viability [6] 30.4% | viability decrease (inhibition) [8] 5.5%
active: tube area decrease [4] 86.7% | viability decrease (inhibition) [7] 17.7%
0.7%: nuclear beta-catenin stimulation ([1]; stimulation, at 2 µM)

O=C1OC(CCN2CCCCC2)OC1(c1ccccc1)c1ccccc1 (stereo unspecified)
0.5%: nuclear beta-catenin stimulation ([1]; stimulation, at 2 µM)
inactive: nuclear beta-catenin stimulation ([1]; at 10 µM) 15% | insulin secretion stimulation [2] 5.9% | viability decrease [3] 0.7% | tube area decrease [4] 6% | GLP1 secretion stimulation [5] 4.4% | inhibition of viability [6] 1.1% | viability decrease (inhibition) [7] 15%
active: viability decrease (inhibition) [8] 92.8%

O=C(CCl)c1ccc(Cl)cc1Cl
active: nuclear beta-catenin stimulation ([1]; at 10 µM) 3.3% | viability decrease [3] 66.2% | tube area decrease [4] 104% | inhibition of viability [6] 88.3% | viability decrease (inhibition) [7] 91.8% | viability decrease (inhibition) [8] 64.8%
inactive: insulin secretion stimulation [2] 4.4% | GLP1 secretion stimulation [5] -6.4%
45.6%: nuclear beta-catenin stimulation ([1]; stimulation, at 2 µM)

O=c1oc2ccccc2c(O)c1C(CC(O)c1ccc(-c2ccc(Br)cc2)cc1)c1ccccc1 (stereo unspecified)
2.6%: nuclear beta-catenin stimulation ([1]; stimulation, at 2 µM)
inactive: nuclear beta-catenin stimulation ([1]; at 10 µM) 8.3% | insulin secretion stimulation [2] 3.6% | tube area decrease [4] 2.4%
active: viability decrease [3] 100% | GLP1 secretion stimulation [5] 23.9% | inhibition of viability [6] 101% | viability decrease (inhibition) [7] 122% | viability decrease (inhibition) [8] 103%

COc1cccc(C(=O)CCN[C@@H](C)[C@H](O)c2ccccc2)c1
inactive: nuclear beta-catenin stimulation ([1]; at 10 µM) 20.8% | insulin secretion stimulation [2] 8.8% | viability decrease [3] -1.3% | GLP1 secretion stimulation [5] 0.7% | inhibition of viability [6] 2.3%
-0.6%: nuclear beta-catenin stimulation ([1]; stimulation, at 2 µM)
active: tube area decrease [4] 42% | viability decrease (inhibition) [7] 91.6% | viability decrease (inhibition) [8] 75.9%

O=C(NC1NNC2NNC(c3cccnc3)CC21)C1CC1 (stereo unspecified)
-0.386: z-score ([15]; Rieske KO mouse fibroblast survival, CellTiter-Glo 72 h)
79.6%: liver cell % of control [9]
inactive: parasite % of control [9] 32.1% | z-score [11] -1.13 | z-score [12] 4.01 | fraction signal [14] 0.001 | z-score ([15]; MELAS cybrid survival, CellTiter-Glo 48 h, stronger effect = higher value) -1.09
52: EGFP object count [13]
active: percent of negative control (+Dex) [10] 166% | EGFP/DsRed ratio [13] 0.68
-0.58: z-score [10]

C[C@]12CC[C@H]3[C@@H](CCC4=CC(=O)CC[C@@H]43)[C@@H]1CC[C@@H]2OC(=O)CCc1ccco1
1%: nuclear beta-catenin stimulation ([1]; stimulation, at 2 µM)
active: tube area decrease [4] 47.2%
inactive: nuclear beta-catenin stimulation ([1]; at 10 µM) 2.9% | insulin secretion stimulation [2] 2.5% | viability decrease [3] -67% | GLP1 secretion stimulation [5] -3.2% | inhibition of viability [6] 23.6% | viability decrease (inhibition) [7] 37.2% | viability decrease (inhibition) [8] 14.9%

CC(=O)C1CCOC1=O (stereo unspecified)
1.2%: nuclear beta-catenin stimulation ([1]; stimulation, at 2 µM)
inactive: nuclear beta-catenin stimulation ([1]; at 10 µM) -0.1% | insulin secretion stimulation [2] 3.7% | viability decrease [3] 13.5% | tube area decrease [4] -5% | GLP1 secretion stimulation [5] 2.7% | inhibition of viability [6] 16.7% | viability decrease (inhibition) [7] 1.5% | viability decrease (inhibition) [8] 1.4%

O=c1ccc2cc(O[C@@H]3O[C@H](CO)[C@H](O)[C@H](O)[C@H]3O)c(O)cc2o1
-0.5%: nuclear beta-catenin stimulation ([1]; stimulation, at 2 µM)
inactive: nuclear beta-catenin stimulation ([1]; at 10 µM) -0.9% | insulin secretion stimulation [2] 5% | viability decrease [3] -6.5% | tube area decrease [4] -14.5% | GLP1 secretion stimulation [5] -2.1% | inhibition of viability [6] 8.5% | viability decrease (inhibition) [7] 13.9% | viability decrease (inhibition) [8] -0.6%

C#CCOC(C(=O)OCCN(C)C)(c1ccccc1)c1ccccc1
active: insulin secretion stimulation [2] 28.7%
inactive: nuclear beta-catenin stimulation ([1]; at 10 µM) 2.7% | viability decrease [3] -8.15% | tube area decrease [4] 36.7% | GLP1 secretion stimulation [5] 5.3% | inhibition of viability [6] -6.2% | viability decrease (inhibition) [7] 17.1% | viability decrease (inhibition) [8] -1.8%
0.9%: nuclear beta-catenin stimulation ([1]; stimulation, at 2 µM)

COc1cc(CC#N)cc(OC)c1OC
1.2%: nuclear beta-catenin stimulation ([1]; stimulation, at 2 µM)
inactive: nuclear beta-catenin stimulation ([1]; at 10 µM) 0% | insulin secretion stimulation [2] 2.2% | viability decrease [3] 2.6% | tube area decrease [4] 36.1% | GLP1 secretion stimulation [5] 4.1% | inhibition of viability [6] 22.6% | viability decrease (inhibition) [7] 15.5% | viability decrease (inhibition) [8] -1.6%

CCO[C@H]1O[C@@H]2OC3(C)CC[C@H]4[C@H](C)CC[C@@H]([C@H]1C)[C@@]24OO3
25.2%: nuclear beta-catenin stimulation ([1]; stimulation, at 2 µM)
active: viability decrease [3] 50.5%
inactive: nuclear beta-catenin stimulation ([1]; at 10 µM) 6.9% | insulin secretion stimulation [2] 2.6% | tube area decrease [4] 34.8% | GLP1 secretion stimulation [5] 6.1% | inhibition of viability [6] 34.8% | viability decrease (inhibition) [7] 37.5% | viability decrease (inhibition) [8] 37.1%

Nc1ccccc1C(=O)OCC(O)CO (stereo unspecified)
3.4%: nuclear beta-catenin stimulation ([1]; stimulation, at 2 µM)
inactive: nuclear beta-catenin stimulation ([1]; at 10 µM) 3.1% | insulin secretion stimulation [2] -1.4% | viability decrease [3] -40% | tube area decrease [4] 21.1% | GLP1 secretion stimulation [5] -1.2% | inhibition of viability [6] -0.1% | viability decrease (inhibition) [7] -4.5% | viability decrease (inhibition) [8] -4.9%

CCOP(=S)(OCC)O/N=C(\C#N)c1ccccc1
0.3%: nuclear beta-catenin stimulation ([1]; stimulation, at 2 µM)
inactive: nuclear beta-catenin stimulation ([1]; at 10 µM) -0.3% | insulin secretion stimulation [2] -1.4% | viability decrease [3] -25.2% | tube area decrease [4] -2.3% | GLP1 secretion stimulation [5] -1.1% | inhibition of viability [6] 0.2% | viability decrease (inhibition) [7] 36.2% | viability decrease (inhibition) [8] -6.4%

Nc1ccccc1C(=O)O
inactive: nuclear beta-catenin stimulation ([1]; at 10 µM) 1.8% | insulin secretion stimulation [2] 0.9% | viability decrease [3] -0.1% | tube area decrease [4] -2.6% | GLP1 secretion stimulation [5] 1.1% | inhibition of viability [6] 6.4% | viability decrease (inhibition) [7] 11.5% | viability decrease (inhibition) [8] -8.85%
1.3%: nuclear beta-catenin stimulation ([1]; stimulation, at 2 µM)
